# Only some compounds are listed: those with a hit (about 4.8% of all), similar ones and a draw of the others.
# SMARCA2 activ = SMARCA2 (BRM) function activators, primary screen, cell-based, luminescence, high throughput; MG213 cells, MMTV-luciferase reporter, dexamethasone, overnight; 370,000 compounds, 1% hits; activation, % at 9.1 µM; in the data active = activation above about 7.8%;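 note: 0% = vehicle wells and 100% = reference activator wells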
# ssDAF-12 act = S. stercoralis DAF-12 nuclear receptor activators, primary screen, cell-based, luminescence, HEK293, GRIP1 co-expression, lit1-tk-luc; 370,000 compounds, 1% hits; HEK293 ssDAF-12/GRIP1 lit1-tk-luc reporter; % of 3 µM dafachronic acid response; Nuclear hormone receptor DAF-12 (Strongyloides stercoralis); activation, % at 6.8 µM; AID 652126, 2013;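 active = activation above the mean over all tested compounds plus 3 SD, cut at about 0.9% in these data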;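 note: 0% = DMSO-only wells and 100% = 3 µM delta7-dafachronic acid wells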
# DAX1 inh-1 = DAX1 (NR0B1) inhibitors on StAR promoter, primary screen, cell-based, luminescence, SF-1 (NR5A1), full-length DAX-1; 370,000 compounds, 1.1% hits; HEK293T StAR-luciferase reporter, SF-1/DAX-1 repression relief; AID 652010, 2013; inhibition, % at 6.8 µM;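 active = inhibition above the mean over all tested compounds plus 3 SD, cut at about 3.6% in these data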;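 note: 0% = DAX-1 cells with DMSO and 100% = cells lacking DAX-1 with DMSO; higher inhibition means more luminescence from relief of DAX-1 repression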
# DAX1 inh-2 = DAX1 (NR0B1) inhibitors, primary screen, cell-based, HEK293, Gal4-DAX1, luciferase luminescence; inhibition, % at 6.75 µM; 340,000 compounds, 0.99% hits; HEK293 Gal4-DAX1 luciferase reporter; Nuclear receptor subfamily 0 group B member 1 (Homo sapiens), P51843; AID 504766, 2011;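 active = inhibition above the mean over all tested compounds plus 3 SD, cut at about 4.2% in these data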;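 note: 0% = DAX1-transfected cells with DMSO and 100% = empty-vector control cells with DMSO; inhibition shows as a rise in luminescence from relieved DAX1 repression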
# Target sequence (P51843 207-470 limits assumed): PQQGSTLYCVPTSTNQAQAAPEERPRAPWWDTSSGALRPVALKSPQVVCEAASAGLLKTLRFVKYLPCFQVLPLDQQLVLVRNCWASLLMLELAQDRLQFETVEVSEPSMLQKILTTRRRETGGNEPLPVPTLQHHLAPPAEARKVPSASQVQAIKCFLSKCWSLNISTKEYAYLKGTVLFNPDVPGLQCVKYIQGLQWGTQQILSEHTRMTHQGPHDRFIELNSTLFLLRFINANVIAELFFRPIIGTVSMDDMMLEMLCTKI
# hcDAF-12 act = H. contortus DAF-12 nuclear receptor activators, primary screen, cell-based, luminescence, HEK293, lit1-tk-luc reporter; 370,000 compounds, 1.4% hits; HEK293 hcDAF-12 lit1-tk-luc reporter; 0% DMSO, 100% Δ7-dafachronic acid; AID 652067, 2013; activation, % at 6.8 µM;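 active = activation above the mean of all tested compounds plus 3 SD, cut at about 5.5% in these data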;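 note: 100% = response to 3 µM Δ7-dafachronic acid high control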
# hgDAF12 agonist = H. glycines DAF-12 receptor agonists, primary screen, cell-based, luminescence, HEK293, GAL4 fusion, UAS-luciferase. activation, % at 6.8 µM. 370,000 compounds, 1.8% hits. HEK293 GAL4-hgDAF12 UAS-luciferase reporter, agonist luminescence; normalized to butyrate control. Nuclear hormone receptor DAF-12 (Heterodera glycines), GAL4 fusion;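 active = activation above a cutoff set at the mean of all screened compounds plus 3 SD, cut at about 10% in these data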;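 note: 0% = DMSO wells and 100% = sodium butyrate wells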
# An asterisk follows results filed as active; x = not tested or not shown.
SMILES,SMARCA2 activ,ssDAF-12 act,DAX1 inh-1,DAX1 inh-2,hcDAF-12 act,hgDAF12 agonist
O=C(COc1cccc2cccnc12)N/N=C1\SCC(=O)N1Cc1ccco1,1,-1,0,0,-2,0
CCOC(=O)C1(C)CCN1C(=O)c1cccnc1Oc1ccccc1 (stereo not drawn),-2,-2,0,x,0,-3
CC(C)Oc1ccc(CN2CCC2(C)C(=O)NCc2cccc3ccccc23)cc1 (stereo not drawn),-7,-2,0,x,-2,-1
COC(=O)C1=C(CS(=O)(=O)c2ccc(OC)cc2)NC(=O)NC1c1ccccc1 (stereo not drawn),0,-1,0,0,-1,-1
O=C(CNC(=O)N1CC(=O)Nc2ccccc21)NCc1ccc(Cl)cc1,-4,-1,0,1,1,3
CCN(CC)C(=O)C(C)N(C#N)c1nc(C)cc(C)n1 (stereo not drawn),-1,-1,0,-2,6.3*,2
CCOc1ccc2cc(C3CC(c4ccco4)=NN3S(C)(=O)=O)c(Cl)nc2c1 (stereo not drawn),-2,-1,-1,0,-1,-4
Cn1c(=O)n(C)c2cc(NC(=O)CSc3nc4ccccc4c(=O)[nH]3)ccc21,-1,-1,0,4.7*,1,0
Cc1sc2nc(CN3CCCC3)nc(NCc3ccncc3)c2c1C,4,-1,0,0,-1,-2
O=C(NN=C1CCCC1)c1ccccc1O,2,0,0,3,0,11*
FC(F)(F)c1cc(Cc2nc3ccccc3n2C(CCc2ccccc2)c2nc3ccccc3[nH]2)cc(C(F)(F)F)c1 (stereo not drawn),-4,-2,3.9*,x,0,6
COC(=O)C[C@H]1CC[C@@H]2[C@@H](COc3ccc(NS(=O)(=O)c4ccccc4Cl)cc3C(=O)N2C)O1,-3,-1,0,x,-1,2
CC(=O)Nc1sc2c(c1-c1nc3ccccc3s1)CCN(C(C)=O)C2,x,0,x,x,6.2*,7
N#Cc1ccc(C=NN2CCCCCC2)cc1,-4,0,3.8*,2,1,8
Oc1ccc(-c2csc(Nc3cccc4ccccc34)n2)cc1O,-1,2.1*,0,2,1,4
CN(Cc1ccccc1)C(=O)c1ccc(NC(=O)Cc2cccc(NC(=O)C3CCCN(C(=O)C4CCC4)C3)c2)cc1 (stereo not drawn),-1,-1,0,1,-1,-3
CC(C)CNC(=O)C(=O)NCCCN1CCOCC1,0,-2,-1,0,1,-3
O=C1NC(=S)NC1=Cc1ccc(Cl)cc1Cl,-3,-1,-1,1,-1,0
O=C1/C(=C/c2ccc(O)cc2)CCc2ccc([N+](=O)[O-])cc21,-1,0,0,0,-2,1
CC(C)(C)c1cc(NC(=O)c2c(F)cccc2Cl)n(-c2ccccc2)n1,-3,-1,-1,4.5*,0,-1
Cc1ccc2nc(N3CCN(Cc4nnnn4C4CCCC4)CC3)c(C#N)cc2c1,-5,0,1,5.7*,-1,5
CCCCOc1ccc(CC(=O)NCC(=O)O)cc1,-1,-1,0,4.9*,-1,-2
CCOc1ccc2oc(C(=O)Nc3ccc4c(c3)OCO4)c(C)c2c1,4,0,1,0,3,11*
N#CCSc1ccccc1NC(=O)CN1C(=O)C2CC=CCC2C1=O (stereo not drawn),0,2.3*,-5,1,4,5
COc1ccc(C(C#N)=Cc2ccc(NC(C)=O)cc2)cc1,3,-1,3.7*,1,0,6
SMILES,SMARCA2 activ,ssDAF-12 act,DAX1 inh-1,DAX1 inh-2,hcDAF-12 act,hgDAF12 agonist
O=C(O)COc1ccc2c(c1)O/C(=C\c1cccs1)C2=O,-2,0,0,0,0,3
NNC(=O)c1oc2nc(-c3ccccc3)cc(-c3ccccc3)c2c1N,-1,-1,-1,1,-1,1
COc1cccc(-c2ccc(NC(=O)C3CCCN(CCCn4nc(C)cc4C)C3)cc2)c1 (stereo not drawn),0,-1,0,-1,2,2
COc1ccc(C(=O)NNC(=S)NC(=O)c2cccs2)cc1,-2,-1,-1,-1,1,1
CN(CC(=O)Nc1c(Cl)cccc1Cl)C(=O)CNC(=O)c1ccco1,-2,-1,0,0,1,4
COCc1nnc(NC(=O)c2cccs2)s1,2,-1,2,1,0,2
Cc1cc(C)c2c(N=CN(C)C)c(C(=O)N3CCN(c4ncccn4)CC3)sc2n1,-2,-1,-1,0,-2,-1
CN(C)S(=O)(=O)c1cccc(NC(=O)c2cncc(Br)c2)c1,1,-2,0,2,0,1
COCCCNC(=O)c1ccc(OC)c(OC2CCN(C(C)C)CC2)c1,4,-1,0,5.2*,-2,0
COc1cccc(NC(=O)Cn2c(=O)n(CCC(=O)NC3CCN(Cc4ccccc4)CC3)c(=O)c3ccccc32)c1,4,-2,0,-1,-1,-2
Cc1ccc(Sc2ncccc2C(=O)N(C)Cc2cccs2)c(C)c1,1,-2,0,4.6*,-2,1
COc1ccc(OCc2cc(C(=O)N3CCSCC3)no2)c(Cl)c1,3,0,3.9*,1,3,10
Cc1ccc2nc3n(c(=O)c2c1)-c1cc2ccccc2cc1C(=O)NC3Cc1ccccc1 (stereo not drawn),2,-1,3.9*,0,0,2
O=C(CSc1nc2ccccc2c(=O)[nH]1)Nc1ccc(C(=O)O)cc1,0,-1,1,1,-1,1
COc1ccc2nc(Nc3sc4c(c3C(N)=O)CCCC4)sc2c1,5,0,1,1,6.4*,3
Cc1ccccc1OCCC(=O)N1CCN(S(=O)(=O)c2ccc(Cl)cc2)CC1,1,0,1,-1,-1,-2
N#CCC(=O)N/N=C/c1ccccc1Cl,-3,-1,-1,-1,-2,0
Cc1cccc(CN2CCN(C3CN(Cc4cn(Cc5ccc(Cl)cc5)nn4)S(=O)(=O)C3)CC2)c1 (stereo not drawn),-5,-1,0,x,0,-2
CN(C)/N=C/c1ccc(OS(=O)(=O)c2ccccc2)cc1,1,-1,2,2,2,11*
CCc1ccccc1NC(=O)CSc1n[nH]c(C)c1[N+](=O)[O-],1,-1,0,5.3*,-2,-2
COc1cccc(NC(=O)c2ccccc2)c1,5,-1,2,0,2,8
